Source: article PMC9911399, “Two distinct binding modes provide the RNA-binding protein RbFox with extraordinary sequence specificity”
Numbering of substitutions follows the chain as printed; changes in the protein carry UniProt numbers. Over roughly 16,000 sequences, “ka relative to ugcaugu” has its median near 0.096; the highest 2% begin near 0.35. Shown is part of a subset that was picked to be rich in the highest values.

T1: RBFOX1 RRM RbFoxmut (Fox-RRM*) (Homo sapiens, UniProt Q9NWB1 109-208, R118D;E147R;N151S;E152T)
T1 sequence: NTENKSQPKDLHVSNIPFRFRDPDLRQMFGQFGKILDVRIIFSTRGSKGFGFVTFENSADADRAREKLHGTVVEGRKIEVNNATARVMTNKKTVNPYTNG

B1: UAUACUA (DNA:RNA)
RNA: GGGAGACCGGAAUUCAGAUUGUCCUAUACUAUUAAAUCCCGUCGUAGCCACCA
DNA 1: CAATCTGAATTCCGGTCTCCC
DNA 2: TGGTGGCTACGACGGGATT
B2: CUUGGCU (DNA:RNA)
RNA: B1 RNA with U25C, A26U, A28G, C29G, U30C, A31U
DNA 1: CAATCTGAATTCCGGTCTCCC
DNA 2: TGGTGGCTACGACGGGATT
B3: AAGCCAC (DNA:RNA)
RNA: B1 RNA with U25A, U27G, A28C, U30A, A31C
DNA 1: CAATCTGAATTCCGGTCTCCC
DNA 2: TGGTGGCTACGACGGGATT
B4: CUGCCGC (DNA:RNA)
RNA: B1 RNA with U25C, A26U, U27G, A28C, U30G, A31C
DNA 1: CAATCTGAATTCCGGTCTCCC
DNA 2: TGGTGGCTACGACGGGATT
B5: UACUCGG (DNA:RNA)
RNA: B1 RNA with U27C, A28U, U30G, A31G
DNA 1: CAATCTGAATTCCGGTCTCCC
DNA 2: TGGTGGCTACGACGGGATT
B6: CAGGGUU (DNA:RNA)
RNA: B1 RNA with U25C, U27G, A28G, C29G, A31U
DNA 1: CAATCTGAATTCCGGTCTCCC
DNA 2: TGGTGGCTACGACGGGATT
B7: CCUACAU (DNA:RNA)
RNA: B1 RNA with U25C, A26C, U30A, A31U
DNA 1: CAATCTGAATTCCGGTCTCCC
DNA 2: TGGTGGCTACGACGGGATT
B8: UGUCUCG (DNA:RNA)
RNA: B1 RNA with A26G, A28C, C29U, U30C, A31G
DNA 1: CAATCTGAATTCCGGTCTCCC
DNA 2: TGGTGGCTACGACGGGATT
B9: UGAAGGC (DNA:RNA)
RNA: B1 RNA with A26G, U27A, C29G, U30G, A31C
DNA 1: CAATCTGAATTCCGGTCTCCC
DNA 2: TGGTGGCTACGACGGGATT
B10: AUUUCAU (DNA:RNA)
RNA: B1 RNA with U25A, A26U, A28U, U30A, A31U
DNA 1: CAATCTGAATTCCGGTCTCCC
DNA 2: TGGTGGCTACGACGGGATT
B11: CACACCG (DNA:RNA)
RNA: B1 RNA with U25C, U27C, U30C, A31G
DNA 1: CAATCTGAATTCCGGTCTCCC
DNA 2: TGGTGGCTACGACGGGATT
B12: UGGGUAU (DNA:RNA)
RNA: B1 RNA with A26G, U27G, A28G, C29U, U30A, A31U
DNA 1: CAATCTGAATTCCGGTCTCCC
DNA 2: TGGTGGCTACGACGGGATT
B13: GUUCCGU (DNA:RNA)
RNA: B1 RNA with U25G, A26U, A28C, U30G, A31U
DNA 1: CAATCTGAATTCCGGTCTCCC
DNA 2: TGGTGGCTACGACGGGATT
B14: AUAUCCC (DNA:RNA)
RNA: B1 RNA with U25A, A26U, U27A, A28U, U30C, A31C
DNA 1: CAATCTGAATTCCGGTCTCCC
DNA 2: TGGTGGCTACGACGGGATT
B15: UGAUACC (DNA:RNA)
RNA: B1 RNA with A26G, U27A, A28U, C29A, U30C, A31C
DNA 1: CAATCTGAATTCCGGTCTCCC
DNA 2: TGGTGGCTACGACGGGATT
B16: CCUAGCC (DNA:RNA)
RNA: B1 RNA with U25C, A26C, C29G, U30C, A31C
DNA 1: CAATCTGAATTCCGGTCTCCC
DNA 2: TGGTGGCTACGACGGGATT
B17: GGAAGUC (DNA:RNA)
RNA: B1 RNA with U25G, A26G, U27A, C29G, A31C
DNA 1: CAATCTGAATTCCGGTCTCCC
DNA 2: TGGTGGCTACGACGGGATT
B18: UUGUCCG (DNA:RNA)
RNA: B1 RNA with A26U, U27G, A28U, U30C, A31G
DNA 1: CAATCTGAATTCCGGTCTCCC
DNA 2: TGGTGGCTACGACGGGATT
B19: UGGUACG (DNA:RNA)
RNA: B1 RNA with A26G, U27G, A28U, C29A, U30C, A31G
DNA 1: CAATCTGAATTCCGGTCTCCC
DNA 2: TGGTGGCTACGACGGGATT
B20: CGGUACG (DNA:RNA)
RNA: GGGAGACCGGAAUUCAGAUUGUCCCGGUACGUUAAAUCCCGUCGUAGCCACCA
DNA 1: CAATCTGAATTCCGGTCTCCC
DNA 2: TGGTGGCTACGACGGGATT
B21: UUGUUCG (DNA:RNA)
RNA: B20 RNA with C25U, G26U, A29U
DNA 1: CAATCTGAATTCCGGTCTCCC
DNA 2: TGGTGGCTACGACGGGATT
B22: UGGUACC (DNA:RNA)
RNA: B20 RNA with C25U, G31C
DNA 1: CAATCTGAATTCCGGTCTCCC
DNA 2: TGGTGGCTACGACGGGATT
B23: GUCCUUG (DNA:RNA)
RNA: B20 RNA with C25G, G26U, G27C, U28C, A29U, C30U
DNA 1: CAATCTGAATTCCGGTCTCCC
DNA 2: TGGTGGCTACGACGGGATT
B24: GUAACCG (DNA:RNA)
RNA: B20 RNA with C25G, G26U, G27A, U28A, A29C
DNA 1: CAATCTGAATTCCGGTCTCCC
DNA 2: TGGTGGCTACGACGGGATT
B25: UGAUCUC (DNA:RNA)
RNA: B1 RNA with A26G, U27A, A28U, A31C
DNA 1: CAATCTGAATTCCGGTCTCCC
DNA 2: TGGTGGCTACGACGGGATT
B26: UGCUGAG (DNA:RNA)
RNA: B20 RNA with C25U, G27C, A29G, C30A
DNA 1: CAATCTGAATTCCGGTCTCCC
DNA 2: TGGTGGCTACGACGGGATT
B27: GUAAUGU (DNA:RNA)
RNA: B1 RNA with U25G, A26U, U27A, C29U, U30G, A31U
DNA 1: CAATCTGAATTCCGGTCTCCC
DNA 2: TGGTGGCTACGACGGGATT
B28: GAUGUUU (DNA:RNA)
RNA: B1 RNA with U25G, A28G, C29U, A31U
DNA 1: CAATCTGAATTCCGGTCTCCC
DNA 2: TGGTGGCTACGACGGGATT
B29: GAAUGUU (DNA:RNA)
RNA: B1 RNA with U25G, U27A, A28U, C29G, A31U
DNA 1: CAATCTGAATTCCGGTCTCCC
DNA 2: TGGTGGCTACGACGGGATT
B30: GGAAUGU (DNA:RNA)
RNA: B20 RNA with C25G, G27A, U28A, A29U, C30G, G31U
DNA 1: CAATCTGAATTCCGGTCTCCC
DNA 2: TGGTGGCTACGACGGGATT
B31: CCGAAUG (DNA:RNA)
RNA: B20 RNA with G26C, U28A, C30U
DNA 1: CAATCTGAATTCCGGTCTCCC
DNA 2: TGGTGGCTACGACGGGATT
B32: CGUCGUU (DNA:RNA)
RNA: B20 RNA with G27U, U28C, A29G, C30U, G31U
DNA 1: CAATCTGAATTCCGGTCTCCC
DNA 2: TGGTGGCTACGACGGGATT
B33: GAAAUGU (DNA:RNA)
RNA: B1 RNA with U25G, U27A, C29U, U30G, A31U
DNA 1: CAATCTGAATTCCGGTCTCCC
DNA 2: TGGTGGCTACGACGGGATT
B34: CCCCGAA (DNA:RNA)
RNA: B20 RNA with G26C, G27C, U28C, A29G, C30A, G31A
DNA 1: CAATCTGAATTCCGGTCTCCC
DNA 2: TGGTGGCTACGACGGGATT
B35: CGAUUGU (DNA:RNA)
RNA: B20 RNA with G27A, A29U, C30G, G31U
DNA 1: CAATCTGAATTCCGGTCTCCC
DNA 2: TGGTGGCTACGACGGGATT
B36: CGAAUGU (DNA:RNA)
RNA: B20 RNA with G27A, U28A, A29U, C30G, G31U
DNA 1: CAATCTGAATTCCGGTCTCCC
DNA 2: TGGTGGCTACGACGGGATT
B37: CGAAAUG (DNA:RNA)
RNA: B20 RNA with G27A, U28A, C30U
DNA 1: CAATCTGAATTCCGGTCTCCC
DNA 2: TGGTGGCTACGACGGGATT
B38: CGAAUUG (DNA:RNA)
RNA: B20 RNA with G27A, U28A, A29U, C30U
DNA 1: CAATCTGAATTCCGGTCTCCC
DNA 2: TGGTGGCTACGACGGGATT

molecular target: T1, RBFOX1 RRM RbFoxmut (Fox-RRM*); assay: EMSA; HiTS-Eq, 1 nM pool, 10 min; buffer printed only for the single-RNA assays: 10 mM Tris pH 7.5, 150 mM NaCl, 3.4 mM EDTA, 0.001% NP-40, 30 C; settings: tags: His6 N-terminal (pET28a); label: 5' 32P
Outline: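 Relative association constants, normalised to the cognate motif, were derived by comparing read counts of each RNA species with those of the control reaction. The RNA sequenced was the free fraction, separated by 8% native PAGE after a 10 min equilibration in 50 µL of 1 nM 5′-radiolabelled RNA (7 randomized nucleotides) with increasing concentrations of purified wild-type or mutant RbFox RRM.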

| Binder | binding signal |
| --- | --- |
| B1 | 0.0619 KA relative to UGCAUGU |
| B2 | 0.102 KA relative to UGCAUGU |
| B3 | 0.0884 KA relative to UGCAUGU |
| B4 | 0.116 KA relative to UGCAUGU |
| B5 | 0.0779 KA relative to UGCAUGU |
| B6 | 0.106 KA relative to UGCAUGU |
| B7 | 0.0881 KA relative to UGCAUGU |
| B8 | 0.32 KA relative to UGCAUGU |
| B9 | 0.0677 KA relative to UGCAUGU |
| B10 | 0.12 KA relative to UGCAUGU |
| B11 | 0.12 KA relative to UGCAUGU |
| B12 | 0.172 KA relative to UGCAUGU |
| B13 | 0.127 KA relative to UGCAUGU |
| B14 | 0.0954 KA relative to UGCAUGU |
| B15 | 0.103 KA relative to UGCAUGU |
| B16 | 0.149 KA relative to UGCAUGU |
| B17 | 0.111 KA relative to UGCAUGU |
| B18 | 0.188 KA relative to UGCAUGU |
| B19 | 0.367 KA relative to UGCAUGU |

| Binder | binding signal |
| --- | --- |
| B20 | 0.24 KA relative to UGCAUGU |
| B21 | 0.463 KA relative to UGCAUGU |
| B22 | 0.133 KA relative to UGCAUGU |
| B23 | 0.116 KA relative to UGCAUGU |
| B24 | 0.114 KA relative to UGCAUGU |
| B25 | 0.0775 KA relative to UGCAUGU |
| B26 | 0.102 KA relative to UGCAUGU |
| B27 | 0.154 KA relative to UGCAUGU |
| B28 | 0.125 KA relative to UGCAUGU |
| B29 | 0.884 KA relative to UGCAUGU |
| B30 | 0.959 KA relative to UGCAUGU |
| B31 | 1.39 KA relative to UGCAUGU |
| B32 | 0.108 KA relative to UGCAUGU |
| B33 | 0.0843 KA relative to UGCAUGU |
| B34 | 0.136 KA relative to UGCAUGU |
| B35 | 0.206 KA relative to UGCAUGU |
| B36 | 1.07 KA relative to UGCAUGU |
| B37 | 0.101 KA relative to UGCAUGU |
| B38 | 0.141 KA relative to UGCAUGU |
